Sampled rows, rich in hits. Any-hit rate of the full collection: about 8.9%.
KB-3-1 cytotox = kills parental KB-3-1 adenocarcinoma cells; KB-3-1 viability, CellTiter-Glo ATP luminescence, 72 h; Potency, µM (top dose mostly 46.1 µM), usual class: cytotoxic; actives 1.4% (n = 400,000); AID 1347075; note: potency is the fitted concentration of half-maximal effect; % is set by controls: 0 for no effect and ±100 for the full control effect; nearly all actives have a fitted effect of over 60% in size
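Cells are dispensed, compounds pinned in, plates held at 37 °C for 72 h, then CellTiter-Glo is added and luminescence read after 10 minutes. Cell line: parental KB-3-1 in phenol-red-free DMEM, 10% FBS.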
SW480 rerep = DNA re-replication induction in SW480 cells | SW480 DNA re-replication, Hoechst DNA content imaging, 48 h | Potency, µM (titrated, usually from 46.1 µM), for the others: at the highest dose re-replication activation, actives largely listed as activators | actives 1.8% (n = 340,000) | AID 624297; note: potency is the fitted concentration of half-maximal effect; % of control where 0% means no effect; nearly all actives have a fitted effect of over 55% in size
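Cells (250 per well) received 23 nL compound or DMSO by pin tool and were kept 48 hr at 37 C, 5% CO2. Nuclei were then stained with Hoechst for 40 min and scanned for DNA content.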
D3 ag = D3 dopamine receptor (human) agonism; D3R DiscoveRx beta-arrestin cells, luminescence, 90 min; max activation, %; actives 0.58% (n = 410,000); in the data active = max activation above about 30%; note: 0% is about no effect
Target sequence (P35462 whole entry, looked up): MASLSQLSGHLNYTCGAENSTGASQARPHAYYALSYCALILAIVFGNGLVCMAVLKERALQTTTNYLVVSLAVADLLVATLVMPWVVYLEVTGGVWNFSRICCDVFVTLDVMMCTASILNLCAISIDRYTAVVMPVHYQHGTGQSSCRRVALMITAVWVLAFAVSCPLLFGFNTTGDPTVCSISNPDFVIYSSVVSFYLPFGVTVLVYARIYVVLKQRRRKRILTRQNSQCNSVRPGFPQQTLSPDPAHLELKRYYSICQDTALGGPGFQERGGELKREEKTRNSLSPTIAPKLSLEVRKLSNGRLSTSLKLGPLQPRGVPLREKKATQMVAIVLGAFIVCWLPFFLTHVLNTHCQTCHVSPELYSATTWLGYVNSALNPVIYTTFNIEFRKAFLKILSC
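Agonist-mode cell screen: cells plated at 1500/well and incubated overnight at 37 °C, then exposed to library compounds for 90 min at 37 °C. Detection reagent was added for 30–60 min at room temperature, and luminescence was read.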
DRD3 antagonist = blocks the human D3 dopamine receptor; D3R cells, DiscoveRx beta-arrestin luminescence, antagonist mode; active compounds read low; actives 2.5% (n = 360,000); AID 652054; P35462; max response, negative = inhibition, %; in the data active = max response below about -50%; inconclusive = no clear call, values can overlap the other calls; note: % is set by controls: 0 for no effect and ±100 for the full control effect
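Cells expressing the human receptor were seeded at 1500 cells/well, incubated overnight at 37 degrees C in 5% CO2, then exposed to library compounds with dopamine controls for 90 minutes at 37 degrees C before luminescent detection.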
KB-V1 MDR tox = KB-V1 MDR subline cytotoxicity; KB-V1 MDR cells viability, CellTiter-Glo, 72 h; Potency, µM (highest dose often 46.1 µM), most hits filed as cytotoxic; actives 3.4% (n = 400,000); note: potency is the fitted concentration of half-maximal effect; % is set by controls: 0 for no effect and ±100 for the full control effect; nearly all actives have a fitted effect of over 60% in size
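Following 72 h at 37 degrees C with compound, KB-V1 cell viability was read by CellTiter-Glo luminescence, medium being phenol-red-free DMEM plus 10% FBS; concentration-response parameters came from normalized, curve-fitted qHTS data.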
MCF10A rereplic = inducers of DNA re-replication in MCF 10A breast cells; MCF 10A DNA re-replication, Hoechst nuclear intensity, 48 h; actives 2.9% (n = 350,000); Potency, µM (series often up to 46.1 µM), without a hit: at the highest dose activity, positive = re-replication, actives largely listed as activators; note: potency is the fitted concentration of half-maximal effect; % of control where 0% means no effect; nearly all actives have a fitted effect of over 50% in size
Starred values were filed as active, the others as inactive; i = inactive; ? = inconclusive; . = no result given; ! = a repeat was not active; [ ] = another dose, or the depositor's remark. Unless noted, calls come from the whole dose curve; as a rule, active = well fitted curve in the direction sought with a large enough effect; inconclusive = small, poorly fitted or top-dose-only effect, or another doubt; inactive = no such curve, though single readings can be large; an effect the other way counts as inactive or inconclusive.

SMILES	KB-3-1 cytotox	SW480 rerep	D3 ag	DRD3 antagonist	KB-V1 MDR tox	MCF10A rereplic
CCCCNC(=O)O[C@@H]1C[C@H]2CCCC(=O)N3CC[C@@H](C1)[C@@H]23	i	-6%	33*	-4	?	-6%
CC(C)(C)OC(=O)[C@H](Cc1ccccc1)NC(=O)c1[nH]cnc1C(=O)Nc1cccc(Cl)c1	?	7%[9.22 µM]	0	-54*	?	15µM*
CNCCCCOc1ccccc1-c1ccccc1	?	?	-28	-76*	?	25%
CC(C)(C)n1nnnc1CN1CCN(C(c2ccccc2)c2ccccc2)CC1	i	-3%	1	16	?	3%
COc1ccc(Cl)cc1Nc1nnc(-c2ccncc2)s1	i	-20%	-3	-6	i	?
COc1ccc(NC(=O)CCCn2c(=O)c3cccn3c3ccccc32)c(OC)c1	.	.	1	.	.	.
Cc1c(N)c(C(C)(C)C)cc(C(C)(C)C)c1[N+](=O)[O-]	i	-66%	-4	-22	i	18µM*
COC(=O)CCC(C)C1CCC2C3C(OC(C)=O)CC4CC(O)CCC4(C)C3CC(O)C12C (stereo not drawn)	i	.	0	-12	i	.
CCOC(=O)c1c(CN2CCOCC2)oc2ccc(OC)cc12	i	-1%	-3	0	16µM*	1%
Cc1ccc(NC(=O)c2ccc3nc[nH]c3c2)nc1	?	24%	0	-4	i	?
NC(=O)c1ccccc1NC(=O)Cc1cccs1	i	-3%	-4	1	i	2%
COc1ccc2sc(-c3ccc(SC)cc3)c(/C=C/c3ccc(OC)c(OC)c3)c2c1	i	17%	13	39	i	9.2µM*
Cc1sc2ncnc(NCC(c3ccco3)N(C)C)c2c1C (stereo not drawn)	i	0%	-5	-13	18µM*	2%
Cc1ccc(NC(=O)CN2C(=O)c3ccccc3Sc3ccc(C(=O)N4CCOCC4)cc32)cc1F	.	.	0	.	.	.
CC1CCN(S(=O)(=O)c2ccc(C(=O)Nc3nnc(-c4ccncc4)o3)cc2)CC1	?	16µM*	8	-4	?	?
CCOc1ccc(Oc2ccc(NS(=O)(=O)c3cc(C(=O)O)ccc3Cl)cc2)cc1	i	-2%	-16	0	i	-2%
COc1ccccc1C(NC(C)=O)c1cc(Cl)c2cccnc2c1O (stereo not drawn)	?	0.58µM*	3	-54*	?	?
O=C(N[C@H]1c2ccccc2C[C@H]1O)[C@H]1O[C@@H](n2ccc(=O)[nH]c2=O)[C@H](O)[C@@H]1O	i	.	5	10	i	.
CCOC(=O)c1oc2ccc(CNC3CCCCC3)c(Cl)c2c1C	i	?	-36	-86*	i	16µM*
Cc1ccc(NC(=O)CCNS(=O)(=O)c2ccc3c(c2)CCCC(=O)N3)cc1	i	.	1	.	i	.
Cc1ccc(-c2c(C(=O)N3CCN(c4cc(Cl)ccc4C)CC3)oc(=O)c3ccccc23)cc1	i	.	3	.	i	.
COc1cc(OC)cc(C(=O)NC(=S)Nc2ccc(Cl)c(C(=O)O)c2)c1	i	0%	-13	-21	i	23%
Nc1nc(N)c(-c2cccc(C(F)(F)F)c2)c(Cc2cccc(C(F)(F)F)c2)n1	7.3µM*	?	-8	7	?	?
Brc1ccc(-c2cn3nc4c(nc3n2)CCCC4)cc1	i	-4%	-7	0	i	2%
CCc1ccc2c(CN3CCN(S(=O)(=O)c4cccs4)CC3)cc(=O)oc2c1	i	2%	-6	-75*	i	?
SMILES	KB-3-1 cytotox	SW480 rerep	D3 ag	DRD3 antagonist	KB-V1 MDR tox	MCF10A rereplic
CC1(C(=O)Nc2ccc3c(c2)OCCO3)CCN1Cc1ccc2ccccc2c1 (stereo not drawn)	?	.	-2	18	21µM*	.
CCN(CC)CCN(C(=O)c1ccc2c(c1)OCCO2)c1nc2c(Cl)cccc2s1	i	-1%	-13	-63*	i	0%
CC(C)C[C@H](NC(=O)c1nc[nH]c1C(=O)N[C@@H](CC(C)C)C(=O)OC(C)(C)C)C(=O)OC(C)(C)C	?	?	-16	-55*	?	?
Cc1ccc(SC[C@H](Cc2ccccc2)N2CC[C@@H](C(C)(C)C)CCC2=O)cc1	i	.	.	.	?	.
COC(=O)c1ccc2c(=O)n(CCN3CCOCC3)c(SCC(=O)NCc3ccccc3)nc2c1	i	-13%	-7	-13	i	9%
CCCN(CCC)CC(O)Cn1cc(/C=C/C(=O)c2ccccc2)c2ccccc21 (stereo not drawn)	?	?	-6	-3	i	5.2µM*
CC1Cc2ccccc2C[N+]1(C)CC(=O)c1cccc([N+](=O)[O-])c1 (stereo not drawn)	i	.	.	.	i	.
CC(=O)/C=C\c1cn(-c2ncc(C(F)(F)F)cc2Cl)c2ccccc12	21µM*	?	1	15	?	?
COc1ccc(N=Nc2cc(C)c(O)c(CN3CCCCC3)c2)cc1	i	-65%	-2	3	i	?
CCOC(=O)C1(Cc2ccccc2C(F)(F)F)CCN(C(C)CCn2cccn2)CC1 (stereo not drawn)	i	205%	-26	-50*	i	3%
O=C(Nc1nnc(-c2ccncc2)s1)NC12CC3CC(CC(C3)C1)C2	i	.	.	.	i	.
CN(C)S(=O)(=O)c1ccc(Cl)c(C(=O)Nc2cccc3ncccc23)c1	i	5%	7	-1	i	?
O=C(O)CCC(=O)N1N=C(c2ccccc2)CC1c1ccc(Br)cc1 (stereo not drawn)	i	-7%[9.22 µM]	-7	-25	i	-7%
CCCc1cc(=O)[nH]c(SCC(=O)N2N=C(c3ccc(Cl)cc3)CC2c2ccco2)n1 (stereo not drawn)	?	-8%	2	2	21µM*	?
O=C(NCCCN1CCOCC1)c1cc(-c2cccs2)on1	i	-9%	-21	-10	i	7%
Cc1cc(Cl)ccc1C(=O)C1CCCN(C(=O)c2cccc(N3CCCC3=O)c2)C1 (stereo not drawn)	i	-1%	3	15	i	-2%
O=C(NCCN1CCOCC1)c1cc(-c2ccccc2)nc2ccccc12	i	.	-18	?	?	.
COc1ccc(Br)cc1CNC(=O)C1CCCCN1S(=O)(=O)c1ccc(F)cc1 (stereo not drawn)	i	.	5	.	i	.
Cc1nn(C(C)C(=O)NCCCN2CCCC2)c(=O)c2nn(-c3ccccc3)c(C)c12 (stereo not drawn)	i	?	-2	-2	i	12%
Cn1cccc1/C=N/NC(=O)Cn1cnc2ccccc21	i	0%	3	-75*	i	-4%
Cc1ccccc1NC(=S)Nc1cccc2cnccc12	i	0%	6	-2	?	1%
C/C(=C/c1oc2ccc(O)cc2c1[N+](=O)[O-])N(C)C	i	0%	-3	-13	i	4%
